# “And” between values parts separate entries of the source, which are not always exact repeats. Equal entries are not always repeated. Records with an inconclusive call do not appear. The source holds several records for some structures; these can differ, active in one and inactive in another. The source made the active and inactive calls. Unless noted, calls come from the whole dose curve; as a rule, active = well fitted curve in the direction sought with a large enough effect; inconclusive = small, poorly fitted or top-dose-only effect, or another doubt; inactive = no such curve, though single readings can be large; an effect the other way counts as inactive or inconclusive.
# Columns and labels:
# [1] = qHTS to identify inhibitors of the type 1 interferon - major histocompatibility complex class I in skeletal muscle: primary screen against the NCATS Mechanism Interrogation Plate v5.0 (MIPE) Libary (AID 1347411); note: nearly all actives have a fitted effect of over 65% in size; note: potency is the fitted concentration of half-maximal effect
# How it was run: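 Immortalized human myoblasts (C25cl48) with HiBit knocked into endogenous HLA-B*08:01 were stimulated with 4 ng/ml IFN-beta and given compounds in 11-point 1:3 titration from 46 uM. After 24 h at 37 C, lytic HiBiT luminescence was read.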
# [2] = Primary qHTS for inhibitors of nuclear receptor binding SET domain protein 2 (NSD2) in an isogenic RCH-ACV NSD2 p.E1099K mutant (9B) (AID 1645876); note: nearly all actives have a fitted effect of over 70% in size; note: potency is the fitted concentration of half-maximal effect
# [3] = Primary qHTS for inhibitors of nuclear receptor binding SET domain protein 2 (NSD2) in an RCH-ACV wild type WT cells (2C) (AID 1645877); note: nearly all actives have a fitted effect of over 70% in size; note: potency is the fitted concentration of half-maximal effect
# [4] = qHTS drug screen for cell cycle checkpoint inhibitors in PARPi-resistant BRCA-mutant ovarian cancer cell lines. (AID 1963452; calls by dose curve); conditions: PEO1/OlaR viability, CellTiter-Glo luminescence, 96 h, stronger effect = lower value
# How it was run: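 PEO1, PEO4 and PEO1/OlaR ovarian cancer cells, 600 per well, exposed 96 h at 37C to a dilution series. Viability read by CellTiter-Glo luminescence, normalized to DMSO and empty wells; activity summarized as Z-AUC.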
# [5] = biological target: Phospholipid hydroperoxide glutathione peroxidase GPX4 (Homo sapiens) (UniProt P36969); experiment: Primary qHTS Assay for Inhibitors of Recombinant Selenoprotein Glutathione Peroxidase 4 (GPX4) (AID 1845192); conditions: outcome: dose series up to 50 µM unless noted; note: nearly all actives have a fitted effect of over 65% in size; note: potency is the fitted concentration of half-maximal effect
# How it was run: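 GR-coupled assay: recombinant GPX4 preincubated 30 min with compound at room temperature; final 200 nM GPX4, 1 mM GSH, 0.5 mM cumene hydroperoxide, 0.5 mM NADPH, 100 nM GR, 0.01% BSA, pH 7.5 Tris. NADPH fluorescence (340/450 nm) read at 0 and 15 min.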
# [6] = biological target: Glutathione peroxidase 1 (Homo sapiens) (UniProt P07203); experiment: Primary qHTS Assay for Inhibitors of Recombinant Selenoprotein Glutathione Peroxidase 1 (GPX1) (AID 1845191); note: nearly all actives have a fitted effect of over 65% in size
# How it was run: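 GR-coupled assay: compounds preincubated 30 min at room temperature with GPX1, then reaction started with CHP; final 10 nM GPX1, 1 mM GSH, 0.5 mM CHP, 0.5 mM NADPH, 100 nM GR, 0.01% BSA, pH 7.5 Tris buffer. NADPH fluorescence (340/450 nm) read at 0 and 15 min.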
# [7] = qHTS Assay for Identifying Gametocytocidal Compounds (AID 743244);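 note: % is set by controls: 0 for no effect and ±100 for the full control effect; actives lower the fluorescent signal which means gametocytes are killed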; conditions: P. falciparum 3D7 stage III-V gametocytes, alamarBlue, 72 h; stronger effect = lower value
# How it was run: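 P. falciparum 3D7 stage III–V gametocytes (20,000 cells/well) were exposed to compounds for 72 h at 37 °C, 5% CO2. AlamarBlue was then added for 24 h; decreased resorufin fluorescence (Ex 525/Em 598 nm) indicated loss of viability.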
# [8] = NCATS anti-infectives library activity on HEK293 viability as a counter-qHTS vs the C. elegans viability qHTS (AID 1745854);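 note: HEK293 cells exposed to compounds for 24 hr before the viability read; % is set by controls: 0 for no effect and ±100 for the full control effect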
# How it was run: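 HEK293 cells (1,500/well) exposed 24 hr at 37C to 1:5 titrations, up to 41.7 uM final; counter-screen to a C. elegans viability qHTS. Viability by CellTiter-Glo luminescence after 10 min at room temperature; digitonin as control.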
# [9] = measured here: PEO1 parental Z-AUC
# Sequence of Phospholipid hydroperoxide glutathione peroxidase GPX4 (Homo sapiens) (P36969 whole entry, looked up): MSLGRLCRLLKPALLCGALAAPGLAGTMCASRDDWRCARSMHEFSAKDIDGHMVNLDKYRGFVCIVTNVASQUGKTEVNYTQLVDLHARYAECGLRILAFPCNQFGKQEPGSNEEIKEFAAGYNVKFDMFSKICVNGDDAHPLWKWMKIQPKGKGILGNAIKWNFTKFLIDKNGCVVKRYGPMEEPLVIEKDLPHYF
# Sequence of Glutathione peroxidase 1 (Homo sapiens) (P07203 whole entry, looked up): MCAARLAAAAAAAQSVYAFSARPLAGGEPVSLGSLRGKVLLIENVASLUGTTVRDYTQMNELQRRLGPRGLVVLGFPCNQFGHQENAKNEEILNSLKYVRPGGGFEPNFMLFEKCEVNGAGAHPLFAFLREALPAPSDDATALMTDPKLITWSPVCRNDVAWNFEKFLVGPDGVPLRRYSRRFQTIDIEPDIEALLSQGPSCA
SMILES,Potency [1],Potency [2],Potency [3],Z-AUC [4],"Z-AUC [4, 9]",Z-AUC ([4]; measured here: PEO4 Z-AUC),Potency [5],Potency [6],max response [7],Potency [8]
O=C(/C=C\n1cnc(-c2cc(C(F)(F)F)cc(C(F)(F)F)c2)n1)NNc1ccccn1,2.34 µM (active),3.72 µM (active),3.32 µM (active),-0.821 (inactive),-1.43,-1.79,–,–,–,–
CCN1C(=O)CNc2ncc(-c3ccc(-c4ncn[nH]4)nc3C)nc21,2.94 µM (active),0.833 µM (active),0.742 µM (active),0.377 (inactive),0.759,0.275,–,–,–,–
CC(C)(O)CC[C@@H](O)[C@](C)(O)[C@H]1CC[C@@]2(O)C3=CC(=O)[C@@H]4C[C@@H](O)[C@@H](O)C[C@]4(C)[C@H]3CC[C@]12C,inactive,inactive,inactive,0.631 (inactive),0.684,0.947,inactive,–,–,–
N=C(N)c1ccc2nc(-c3cc(CC(=O)N[C@@H](CC(=O)O)C(=O)O)cc(-c4cc(S(N)(=O)=O)ccc4O)c3O)[nH]c2c1,inactive,inactive,inactive,-0.76 (inactive),-0.562,-0.379,inactive,–,–,–
CN1C(=O)[C@@H](NC(=O)c2cc(Cc3ccccc3)on2)COc2ccccc21,inactive,inactive,–,0.979 (inactive),0.721,1.08,inactive,inactive,–,–
CCS(=O)(=O)N1CCC(C(C)n2c(C)c(C(=O)NCc3c(OC)cc(C)[nH]c3=O)c3ccccc32)CC1 (stereo not given),inactive,inactive,–,1.37 (inactive),0.975,0.959,inactive,inactive,–,–
O=C(O)/C(S)=C/c1ccc(I)cc1,inactive,inactive,–,0.452 (inactive),0.731,0.789,–,–,–,–
CC(C)(NS(=O)(=O)c1ccc2c(Cl)cnc(N=C(N)N)c2c1)C(=O)O,inactive,inactive,inactive,-0.917 (inactive),0.762,0.0928,–,–,–,–
Cc1nc(NC(=O)N2CCC[C@H]2C(N)=O)sc1-c1csc(C(C)(C)C)n1,inactive,5.25 µM (active),4.68 µM (active),0.111 (inactive),0.231,0.403,inactive,–,–,–
CS(=O)(=O)c1ccc(-c2cnc(NCc3ccco3)n3cnnc23)cc1,inactive,inactive,inactive,1.04 (inactive),0.794,1.01,–,–,–,–
O=c1ncccn1[C@@H]1O[C@H](CO)[C@@H](O)[C@H]1O,inactive,inactive,–,-0.938 (inactive),-0.911,-1.39,inactive,inactive,–,–
CCOC(=N)c1nc2ccc3ncnc(Nc4cc(F)c(F)cc4Cl)c3c2s1,inactive,inactive,–,-1.14 (inactive),-1.11,-1.07,inactive,–,–,–
CCS(=O)(=O)c1ccc2oc(-c3ccc4ccccc4c3)nc2c1,inactive,inactive,inactive,-0.19 (inactive),-0.286,0.217,inactive,–,–,–
CONC(=O)Nc1ccc(-c2sc3c(c2CN(C)C)c(=O)n(-c2ccc(OC)nn2)c(=O)n3Cc2c(F)cccc2F)cc1,inactive,inactive,–,0.387 (inactive),0.895,0.818,inactive,inactive,–,–
CN1[C@@H]2CCC[C@H]1CC(NC(=O)c1nn(C)c3ccccc13)C2 (stereo not given in full),inactive,inactive,inactive,–,–,–,–,–,3.13% (inactive),–
CS(=O)(=O)c1ccc([C@@H](CC2CCCC2)C(=O)Nc2nccs2)cc1,inactive,–,–,0.78 (inactive),0.607,0.595,inactive,inactive,–,–
Cc1nc(C)c(CN2CCN(C(c3ccc(F)cc3)c3ccc(F)cc3)CC2)nc1C,inactive,–,–,-0.108 (inactive),0.777,1.05,inactive,inactive,–,–

SMILES,Potency [1],Potency [2],Potency [3],Z-AUC [4],"Z-AUC [4, 9]",Z-AUC ([4]; measured here: PEO4 Z-AUC),Potency [5],Potency [6],max response [7],Potency [8]
O=C1S/C(=C\c2ccc(OCc3cccc(B(O)O)c3)cc2)C(=O)N1Cc1ccc(F)cc1,inactive,–,–,0.689 (inactive),0.417,0.814,inactive,inactive,–,–
CN(CCOc1ccc(-c2ccc3c(c2)OCO3)cc1C(C)(C)C)CC(=O)O,inactive,–,20.9 µM (active),0.446 (inactive),1.02,1.29,inactive,inactive,–,–
CC(=O)[C@]1(N)Cc2c(O)c3c(c(O)c2[C@@H](O[C@H]2C[C@H](O)[C@H](O)CO2)C1)C(=O)c1ccccc1C3=O,inactive,–,23.5 µM (active),-0.249 (inactive),-0.44,-0.284,inactive,inactive,–,–
Cn1nccc1Nc1nccc(-c2cc3c(s2)C(C)(C)N(CCN2CCOCC2)C3=O)n1,inactive,–,–,-1.65 (inactive),-0.829,-0.419,inactive,inactive,–,–
Cc1ccc(NC(=O)[C@H]2CCCN(C(=O)c3c(C)cccc3F)[C@H]2c2ccc(NC3CCCC3)cc2)cc1C(F)(F)F,inactive,–,inactive,-0.612 (inactive),0.0404,-0.339,–,–,–,–
Cc1[nH]nc2ncc(C(=O)N3CCC[C@H]3c3ccc(Cl)cc3)cc12,inactive,–,0.296 µM (active),-0.0587 (inactive),0.0336,-0.0502,inactive,inactive,–,–
COc1cc(-c2cn(C)c(=O)c3cnccc23)cc(OC)c1CN(C)C,inactive,–,–,1.5 (inactive),0.545,0.614,inactive,inactive,–,–
Nc1nc(OC(c2ccc(-c3cccc(F)c3)cc2)C(F)(F)F)cc(-c2ccc(C[C@H](N)C(=O)O)cc2)n1 (stereo not given in full),inactive,–,–,-0.825 (inactive),-0.615,-0.247,inactive,inactive,–,–
N[C@@H]1CN(c2c(F)cc3c(=O)c(C(=O)O)cn([C@@H]4C[C@@H]4F)c3c2Cl)CC12CC2,inactive,–,inactive,0.751 (inactive),0.374,0.877,–,inactive,–,–
CCOCOC[C@H](C[C@H](C)C(=O)NO)NC(=O)c1ccc(Oc2ccccc2)cc1,inactive,–,–,0.6 (inactive),0.894,1.19,inactive,inactive,–,–
CC(C)(c1ccc(OCC(O)CO)cc1)c1ccc(OCC(O)CCl)cc1 (stereo not given),inactive,–,–,1.33 (inactive),0.733,1.22,inactive,inactive,–,–
CCC(=O)OCC(=O)C1(OC(=O)CC)C(C)CC2C3CCC4=CC(=O)C=CC4(C)C3(F)C(O)CC21C (stereo not given),inactive,–,–,0.365 (inactive),0.623,-0.145,inactive,inactive,–,–
Nc1cccc2c1CN([C@H]1CCC(=O)NC1=O)C2=O,inactive,–,–,0.0993 (inactive),0.928,1.07,inactive,inactive,–,inactive
COc1cc(-c2cn(C)c(=O)c3cnccc23)c(OC)cc1CN(C)C,inactive,–,8.33 µM (active),-0.443 (inactive),-0.655,-0.662,inactive,inactive,–,–
CC(C)OC(=O)[C@H](C)N[P@](=O)(OC[C@H]1O[C@@H](n2ccc(=O)[nH]c2=O)[C@](C)(F)[C@@H]1O)Oc1ccccc1,inactive,–,–,-0.0429 (inactive),0.659,0.765,inactive,inactive,–,inactive
COc1ccc(S(=O)(=O)NCc2ccc(C(=O)NCCc3ccc(Cl)cn3)cc2)cc1,inactive,–,–,-2 (inactive),-0.947,-0.745,inactive,inactive,–,–
C=C1/C(=C/C=C2\CCCC3(C)[C@@H]([C@H](C)/C=C/C=C/C(O)(CC)CC)CC[C@@H]23)C[C@@H](O)C[C@@H]1O (stereo not given in full),inactive,–,18.6 µM (active),-0.128 (inactive),-0.195,-0.444,inactive and 15.8 µM (active),inactive,–,–

# From PubChem BioAssay (NCATS)
